# Data as given in PubChem BioAssay.
# Test: polyglutamine aggregate formation blockers (AID 1604)
# Details: polyglutamine-induced protein aggregation inhibition assay; stronger effect = higher value; concentration not given here
row,Compound,inhibition of aggregation [%]
1,O=c1c(-c2ccc(O)cc2)coc2cc(O)ccc12,27.9
2,O=C(O)c1cc(=O)c2cccc(O)c2[nH]1,57.7
3,NC(=O)c1cccc(N)c1,86.1
4,CC(C)=CCc1c2c(c3occ(-c4ccc(O)c(O)c4)c(=O)c3c1O)C=CC(C)(C)O2,45.6
5,O=C(O)c1cc([N+](=O)[O-])ccc1NCCCc1ccccc1,4.16
6,CC(=O)c1c(O)c(C)c(O)c2c1OC1=CC(=O)C(C(C)=O)C(=O)C12C (stereo not given),-17
7,O=C1C=CC(=C(c2ccc(O)cc2)c2ccc(O)cc2)C=C1,83.1
8,COc1c(OC)c2occc2c2oc(=O)ccc12,42.9
9,CON,-9.7
10,COc1cc(OC)c2ccc(=O)oc2c1,96.2
11,CC(=O)N[C@@H]1[C@@H](O)[C@H](O)[C@@H](CO)O[C@H]1O,91.6
12,C[C@]12CCC3c4ccc(OS(=O)(=O)O)cc4CCC3C1CC[C@H]2O (stereo not given in full),68.5
13,CCN1CCCC1CNC(=O)c1cc(S(N)(=O)=O)ccc1OC (stereo not given),59.1
14,NC1(C(=O)O)CCCC1,81.6
15,NC1=NCCN1CC(=O)O,80.3
16,NC(Cn1ccc(=O)c(O)c1)C(=O)O (stereo not given),7.48
17,COc1cc(C)c2c(=O)cc(-c3ccccc3)oc2c1,86.2
18,N#Cc1ccc2c(c1)N(CCCN1CCC(O)CC1)c1ccccc1S2,41.2
19,C=NC(C(=O)NC1C(=O)N2C1SC(C)(C)C2C(=O)O)c1ccccc1 (stereo not given),82
20,O=C1c2ccc(O)c(O)c2C(=O)c2c(O)ccc(O)c21,38.2

# Test: glutamate transport activators, MN-1 cells, MN-1 cell line (AID 1612);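 further: 0% = mean of DMSO vehicle wells on each plate; positive means more glutamate uptake than control and negative means less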
# Details: MN-1 motor neuron cells, stronger effect = higher value
row,Compound,glutamate uptake change [%]
1,O=c1c(-c2ccc(O)cc2)coc2cc(O)ccc12,12
2,O=C(O)c1cc(=O)c2cccc(O)c2[nH]1,9.13
3,NC(=O)c1cccc(N)c1,20.1
4,CC(C)=CCc1c2c(c3occ(-c4ccc(O)c(O)c4)c(=O)c3c1O)C=CC(C)(C)O2,0.58
5,O=C(O)c1cc([N+](=O)[O-])ccc1NCCCc1ccccc1,5.28
6,CC(=O)c1c(O)c(C)c(O)c2c1OC1=CC(=O)C(C(C)=O)C(=O)C12C (stereo not given),-5.26
7,O=C1C=CC(=C(c2ccc(O)cc2)c2ccc(O)cc2)C=C1,-0.24
8,COc1c(OC)c2occc2c2oc(=O)ccc12,-3.15
9,CON,19.3
10,COc1cc(OC)c2ccc(=O)oc2c1,-7.62
11,CC(=O)N[C@@H]1[C@@H](O)[C@H](O)[C@@H](CO)O[C@H]1O,-1.05
12,C[C@]12CCC3c4ccc(OS(=O)(=O)O)cc4CCC3C1CC[C@H]2O (stereo not given in full),-12.2
13,CCN1CCCC1CNC(=O)c1cc(S(N)(=O)=O)ccc1OC (stereo not given),-6.59
14,NC1(C(=O)O)CCCC1,2.91
15,NC1=NCCN1CC(=O)O,12.9
16,NC(Cn1ccc(=O)c(O)c1)C(=O)O (stereo not given),15.6
17,COc1cc(C)c2c(=O)cc(-c3ccccc3)oc2c1,-16.6
18,N#Cc1ccc2c(c1)N(CCCN1CCC(O)CC1)c1ccccc1S2,8.34
19,C=NC(C(=O)NC1C(=O)N2C1SC(C)(C)C2C(=O)O)c1ccccc1 (stereo not given),4.77
20,O=C1c2ccc(O)c(O)c2C(=O)c2c(O)ccc(O)c21,32

# Test: GFP-Q80 aggregate reduction, neuronal-like cells, cell-based, NGF-treated PC12, GFPQ80 (AID 1614);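 further: lower means fewer inclusions and 0 means no inclusions at all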
# Details: PC12 NGF-treated GFP-polyQ80 inclusion reduction
row,Compound,inclusion score
1,O=c1c(-c2ccc(O)cc2)coc2cc(O)ccc12,2
2,O=C(O)c1cc(=O)c2cccc(O)c2[nH]1,1
3,NC(=O)c1cccc(N)c1,2
4,O=C(O)c1cc([N+](=O)[O-])ccc1NCCCc1ccccc1,2
5,COc1c(OC)c2occc2c2oc(=O)ccc12,2
6,CON,2
7,COc1cc(OC)c2ccc(=O)oc2c1,2
8,CC(=O)N[C@@H]1[C@@H](O)[C@H](O)[C@@H](CO)O[C@H]1O,2
9,C[C@]12CCC3c4ccc(OS(=O)(=O)O)cc4CCC3C1CC[C@H]2O (stereo not given in full),2
10,CCN1CCCC1CNC(=O)c1cc(S(N)(=O)=O)ccc1OC (stereo not given),1.5
11,NC1(C(=O)O)CCCC1,2
12,NC1=NCCN1CC(=O)O,2
13,NC(Cn1ccc(=O)c(O)c1)C(=O)O (stereo not given),2
14,COc1cc(C)c2c(=O)cc(-c3ccccc3)oc2c1,1
15,C=NC(C(=O)NC1C(=O)N2C1SC(C)(C)C2C(=O)O)c1ccccc1 (stereo not given),2

# Test: 75Q-TubH aggregate inhibition, S. cerevisiae, yeast (AID 1616)
# Details: S. cerevisiae 75Q-TubH polyglutamine aggregation suppression; stronger effect = higher value
row,Compound,aggregation suppression score
1,O=c1c(-c2ccc(O)cc2)coc2cc(O)ccc12,1.43
2,O=C(O)c1cc(=O)c2cccc(O)c2[nH]1,1.12
3,NC(=O)c1cccc(N)c1,1.37
4,CC(C)=CCc1c2c(c3occ(-c4ccc(O)c(O)c4)c(=O)c3c1O)C=CC(C)(C)O2,-1.07
5,O=C(O)c1cc([N+](=O)[O-])ccc1NCCCc1ccccc1,0.265
6,CC(=O)c1c(O)c(C)c(O)c2c1OC1=CC(=O)C(C(C)=O)C(=O)C12C (stereo not given),0.354
7,O=C1C=CC(=C(c2ccc(O)cc2)c2ccc(O)cc2)C=C1,1.13
8,COc1c(OC)c2occc2c2oc(=O)ccc12,0.328
9,CON,1.29
10,COc1cc(OC)c2ccc(=O)oc2c1,0.869
11,CC(=O)N[C@@H]1[C@@H](O)[C@H](O)[C@@H](CO)O[C@H]1O,1.62
12,C[C@]12CCC3c4ccc(OS(=O)(=O)O)cc4CCC3C1CC[C@H]2O (stereo not given in full),1.25
13,CCN1CCCC1CNC(=O)c1cc(S(N)(=O)=O)ccc1OC (stereo not given),1.43
14,NC1(C(=O)O)CCCC1,1.57
15,NC1=NCCN1CC(=O)O,0.99
16,NC(Cn1ccc(=O)c(O)c1)C(=O)O (stereo not given),0.845
17,COc1cc(C)c2c(=O)cc(-c3ccccc3)oc2c1,-0.775
18,N#Cc1ccc2c(c1)N(CCCN1CCC(O)CC1)c1ccccc1S2,1.12
19,C=NC(C(=O)NC1C(=O)N2C1SC(C)(C)C2C(=O)O)c1ccccc1 (stereo not given),0.649
20,O=C1c2ccc(O)c(O)c2C(=O)c2c(O)ccc(O)c21,0.505
